Among all 360,000 compounds or so, about 690 (0.19%) were called active.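 How the source made its calls: active means fluorescence ratio to DMSO below 75%, the collection mean minus 3 SD; inconclusive means too few cells collected in the well; inactive means the rest.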 Shown is part of a subset that was picked to be rich in actives.
Target: ATP-binding cassette sub-family B member 6 (Homo sapiens) (UniProt Q9NP58)
Test: blockers of ABCB6-driven porphyrin uptake – K562-ABCB6 cells, flow cytometry, MLPCN library, primary screen (AID 602162);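 further: signal is porphyrin accumulated inside mitochondria; 100% equals median channel fluorescence of DMSO control wells; lower ratio means ABCB6 inhibition with less porphyrin fluorescence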
Conditions: K562-ABCB6 porphyrin accumulation, 1 h, at 10 µM, stronger effect = lower value

Sequence of ATP-binding cassette sub-family B member 6 (Homo sapiens) (Q9NP58 whole entry, looked up): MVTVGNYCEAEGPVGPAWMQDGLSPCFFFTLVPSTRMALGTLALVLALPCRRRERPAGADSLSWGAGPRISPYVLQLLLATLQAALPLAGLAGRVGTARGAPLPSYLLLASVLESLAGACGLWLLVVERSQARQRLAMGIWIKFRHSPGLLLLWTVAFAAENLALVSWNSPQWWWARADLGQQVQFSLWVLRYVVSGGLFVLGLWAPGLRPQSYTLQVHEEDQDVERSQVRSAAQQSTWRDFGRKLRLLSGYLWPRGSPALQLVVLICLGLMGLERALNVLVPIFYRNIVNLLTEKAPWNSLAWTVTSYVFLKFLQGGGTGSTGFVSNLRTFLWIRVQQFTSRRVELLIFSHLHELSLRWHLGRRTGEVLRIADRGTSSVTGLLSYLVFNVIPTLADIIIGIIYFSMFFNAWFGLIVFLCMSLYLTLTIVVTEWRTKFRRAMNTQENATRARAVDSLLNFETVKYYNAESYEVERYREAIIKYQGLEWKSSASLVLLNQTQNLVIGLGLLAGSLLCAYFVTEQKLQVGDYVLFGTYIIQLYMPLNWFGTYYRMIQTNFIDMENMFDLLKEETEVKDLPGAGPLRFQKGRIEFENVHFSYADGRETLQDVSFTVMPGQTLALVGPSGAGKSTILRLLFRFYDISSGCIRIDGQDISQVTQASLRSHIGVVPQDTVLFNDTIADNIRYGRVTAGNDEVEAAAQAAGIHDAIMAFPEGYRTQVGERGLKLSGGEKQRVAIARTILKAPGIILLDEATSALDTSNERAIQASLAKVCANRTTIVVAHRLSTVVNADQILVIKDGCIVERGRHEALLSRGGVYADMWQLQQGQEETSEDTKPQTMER

Fluorescence ratio to DMSO, active:
CCCOC(=O)C1=C(C)NC2=C(C(=O)C(C(=O)OC)C(C)C2)C1c1ccc(N(C)C)cc1 (stereo not drawn) 72%
Cc1ccc(Cl)cc1N1CCN(C(=O)c2cccc3c(=O)c(C)c(-c4ccccc4)oc23)CC1 73%
Cc1cccc(NC(=O)c2nc(S(=O)(=O)Cc3ccccc3)ncc2Cl)c1 59%
CCOC(=O)N1CCN(C(=O)CN(C2CCCCC2)S(C)(=O)=O)CC1 73%
Cc1cccc(N2CCN(C(=O)CCS(=O)(=O)c3ccc4c(c3)NC(=O)C(C)S4)CC2)c1C (stereo not drawn) 74%
O=C(Nn1cnc2ccccc2c1=O)c1ccc(F)cc1Cl 26%
CCC(=O)N1CCCC1(C)C(=O)Nc1ccc2c(c1)CCN2C(C)=O (stereo not drawn) 72%
Cc1ccccc1OCC(=O)Nc1nnc(S(=O)(=O)N2CCCC2)s1 56%
COc1ccc(NC(=O)/C(Cl)=C(/Cl)S(=O)Cc2ccc(C)cc2)cn1 (stereo not drawn) 19%
O=C(Cc1cccs1)NCc1cccc(C(F)(F)F)c1 68%
COC(=O)CNC(=O)c1cc(-c2ccncc2)nc2ccccc12 70%
COc1ccc(CCNC2=C(Cl)C(=O)N(Cc3ccccc3)C2=O)cc1OC 73%
COc1ccccc1C(=O)C(O)c1ccccc1OC (stereo not drawn) 73%
Cc1cc(C)cc(NC(=O)NCc2ccccn2)c1 58%

Fluorescence ratio to DMSO, inactive:
O=C(CC(c1ccccc1)c1cc(Cl)ccc1O)NCCN1CCOCC1 (stereo not drawn) 91%
O=S(=O)(NCCS(=O)(=O)N1CCN(c2ccccc2)CC1)c1ccc(F)cc1 95%
CC(=O)Nc1ccccc1C(=O)C(=O)Nc1ccc(F)cc1 104%
Cc1ccc(CN(C(=O)c2sc3ccccc3c2Cl)C2CCS(=O)(=O)C2)cc1 (stereo not drawn) 95%
CCCCN(C(=O)CSCC(=O)Nc1ccc(OC)cc1)c1c(N)n(CCC)c(=O)[nH]c1=O 99%
O=C(CSc1nnc(SCc2ccc(Cl)cc2)s1)N/N=C/c1ccccc1Cl 115%
CCc1ccccc1OCC(=O)Nc1ccc(C)c(S(=O)(=O)N2CCCCCC2)c1 90%
CC(=O)N1CCc2cc(S(=O)(=O)NC3CCCCC3)ccc21 97%
CC1(C(=O)NS(=O)(=O)c2ccc3ccccc3c2)CCN1C(=O)C1(c2ccc(Cl)cc2)CCC1 (stereo not drawn) 102%
COC(=O)c1ccc(CSc2ccc(S(=O)(=O)N3CCCCC3)cn2)cc1 100%
COc1ccc(CCNc2nc(C)cc(C)n2)cc1OC 95%
COc1ccc(C(=O)NC2CC2)cc1OC1CCN(C/C=C/c2ccccc2)CC1 95%
CC(C)[C@H](NC(=O)Nc1ccc(S(N)(=O)=O)cc1)C(=O)O 107%
CCOC(=O)C1CSC(CC(=O)Nc2ccc(OCC)cc2)C(=O)N1 (stereo not drawn) 95%
CC(C)(C)C1CCC(C(=O)NCC(c2cccs2)N2CCOCC2)CC1 (stereo not drawn) 98%
N#Cc1cccc(NC(=O)C2CCCN(C(=O)c3ccc(Cl)cc3)C2)c1 (stereo not drawn) 104%
CC12CCCCC1=CC(=O)CC2 (stereo not drawn) 101%
CC(CC(=O)Nc1ccccc1)n1ccnc1 (stereo not drawn) 96%
COc1ccc(CC(=O)NCc2nnc(SCC(=O)Nc3ncc(C)s3)n2C)cc1 103%
Cc1cc(C(=O)CSc2nc(N)cc(=O)[nH]2)c(C)n1CCc1ccc(Cl)cc1 95%
COCCCNc1ccn2nc(-c3ccc(CC(C)C)cc3)cc2n1 100%
CC1CCN(C(NC(=O)c2ccco2)C(=O)c2ccccc2)CC1 (stereo not drawn) 99%
COc1ccc(-c2cnc(SCCNC(=O)c3ccc4c(c3)OCO4)[nH]2)cc1 98%
O=C(c1cccc(S(=O)(=O)N2CCCC2)c1)N(Cc1ccco1)C1CCS(=O)(=O)C1 (stereo not drawn) 97%
COc1ccc(CCNS(=O)(=O)c2ccc(Cl)s2)cc1OC 88%
COC(=O)c1ccc(C2NC(=O)NC(C)=C2C(=O)N(C)C)cc1 (stereo not drawn) 117%
CCC1OC(C2CC2)CC2=C1C(=O)OC(C)(C)O2 (stereo not drawn) 97%
O=C(NCc1ccco1)C(c1ccncc1)N(C(=O)Cn1nnc2ccccc21)c1ccccc1 (stereo not drawn) 94%
N#CCCN1CCN(S(=O)(=O)c2ccc(S(=O)(=O)NC3CCCCC3)cc2)CC1 96%
O=C(NCCS(=O)(=O)N1CCN(c2ccccc2)CC1)c1ccco1 98%
CCOC(=O)C1=C(C)NC2=C(C(=O)CC(C)(C)C2)C1c1ccsc1 (stereo not drawn) 100%
COc1cc2c(cc1OC)C(c1cccc([N+](=O)[O-])c1)=NCC2 100%
CCOC1=C2[C@H]([C@H]3C(=O)N(c4ccccc4)C(=O)[C@H]3C1)[C@@H](c1ccccc1)N(S(=O)(=O)c1ccc(C)cc1)[C@H]2c1ccccc1 104%
CN(CC(=O)NC(=O)Nc1ccccc1F)Cc1ccccc1 97%
CCCOc1ccc(C(=O)C(CCC(CNCC)C(=O)c2ccc(OCCC)cc2)CNCC)cc1 (stereo not drawn) 94%
COC(=O)c1cc(NC(=O)CN2CCC(C(N)=O)(N3CCCCC3)CC2)cc(C(=O)OC)c1 104%
CCCCC(O)C1=C[N+](=O)CC=C1 (stereo not drawn) 92%
COc1ccccc1C(=O)c1ccccc1C(=O)c1ccccc1 102%
O=C(COC(=O)c1cccc(Cl)c1Cl)NC1CCCCCC1 93%
CCCOc1cccc(C(=O)Nc2ccccc2C(=O)N2CCN(C)CC2)c1 99%
COc1ccc(C(=O)OCC(=O)c2ccc(Cl)s2)c(OC)c1OC 101%
COC(=O)c1ccc(CN2C(=O)C(Cc3ccccc3)ON=C2c2ncccc2C)o1 (stereo not drawn) 94%
CCOc1ccc(NC(=O)CCC(=O)NNC(=O)NC2CCCCC2)cc1 98%
O=C(CN1C(=O)NC2(CCCC2)C1=O)Nc1ccc(F)c(F)c1F 104%
NC(=O)c1ncc(C(F)(F)F)cc1Oc1ccc(F)cc1 91%
ON=C1/C(=N\O)CC2(C/C1=N/O)OCCO2 103%
CCCOP(=O)(c1ccc(N(C)C)cc1)C(O)c1cc(OC)c(OC)c(OC)c1 (stereo not drawn) 94%
O=C(COc1nsnc1N1CCOCC1)Nc1ccccc1Cl 95%
Cc1nccn1-c1ccc(NC(=O)[C@H]2O[C@@H](n3ccc(=O)[nH]c3=O)[C@H](O)[C@@H]2O)cc1 99%
O=C(Nc1cc(=O)[nH]c2ncnn12)c1ccccc1Cl 101%
C=Cn1cc[n+](CC(=O)c2ccc(OC)c(OC)c2)c1 97%
C=CCN1CC(C)/C(=N\O)CC1C (stereo not drawn) 88%
Nc1nc(SCc2cccc(Br)c2)n[nH]1 98%
CCc1ccc(-c2cc(C(=O)NN3CCN(C)CC3)c3ccccc3n2)cc1 99%
CC1Sc2ccc(S(=O)(=O)CCC(=O)NCc3ccccc3Cl)cc2NC1=O (stereo not drawn) 93%
CCOc1ccc(OCC(=O)OC(C)C(=O)NC2CCCCC2C)cc1 (stereo not drawn) 99%
CC(C(=O)Nc1ccccc1-c1ccccc1)N1CCOCC1 (stereo not drawn) 104%
O=S(=O)(c1ccc(F)cc1)n1ccc(-c2cnc(-c3ccccc3)s2)n1 91%
O=C(Cc1ccc([N+](=O)[O-])cc1)NCCS(=O)(=O)N1CCN(c2ccccc2)CC1 107%
Cc1ccc(CNC(=O)c2ccc(CS(=O)Cc3cccc(Cl)c3)o2)cc1 (stereo not drawn) 102%
CCOC(=O)[C@]12CCC=C1N(Cc1ccco1)C(=O)[C@H](CC(=O)NCc1cccc(C(F)(F)F)c1)C2 107%
O=C(c1cnn2ccccc12)N1CCc2ccccc21 103%
O=C(CSc1nnc(C2CC2)n1Cc1ccccc1)Nc1cccnc1Cl 85%
O=C(COc1ccccc1)Nc1cc2c3c(c1)CC(=O)N3CCC2 102%
O=C(CSc1nnc(-c2cccnc2)n1CCc1ccccc1)NCc1ccccc1 110%
CCOc1cc2[nH]c(=S)n(Cc3ccc(C(=O)NCCOC)cc3)c(=O)c2cc1OCC 98%
CCOc1cc(/C=C2/N=C(c3ccc(C(C)(C)C)cc3)OC2=O)cc(Cl)c1OS(C)(=O)=O 102%
CCCCn1nc(C(=O)N2CCc3ccccc32)c2ccccc2c1=O 102%
CN(CC(=O)Nc1cccc(F)c1)C(=O)C1CSC2(C)CCC(=O)N12 (stereo not drawn) 96%
Cn1ccnc1SCC(=O)Nc1ccc2c(c1)OCCO2 101%
Cc1ccc(S(=O)(=O)N2CCC(Oc3ccc(-n4cnnn4)cc3)CC2)cc1 96%
CC1CCN(S(=O)(=O)c2nnc(NC(=O)COc3ccccc3F)s2)CC1 100%
C=CCc1cccc(/C=N/NC(=O)COc2ccc(-n3cnnn3)cc2)c1O 93%
O=C1C=C(c2cccc(Br)c2)C[C@@H](c2ccc(F)cc2)C1 101%
OCCC1CN(Cc2ccc(Oc3ncccn3)cc2)CCN1CCc1ccccc1 (stereo not drawn) 101%
O=C(Cn1cnc2ccccc2c1=O)NNC(=O)c1ccccc1F 97%
COc1ccc(S(=O)(=O)N2CCOCC2)cc1NC(=O)CSc1ncnc2ccccc12 92%
C=C1CCN([C@H](C(=O)NCc2cc(OC)c(OC)c(OC)c2)C(C)C)S(=O)(=O)c2ccccc21 97%
CN(C(=O)c1ccccc1)c1nccnc1C#N 98%
